# GALR2 agonist: activates the human galanin receptor 2; O43603; GALR2-expressing cells, agonist activation read-out; activation, % (concentration not given with the values); 140,000 compounds, 0.48% hits; in the data active = activation above about 5%, passing the limit was not always enough;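 note: 0% = vehicle buffer wells and 100% = reference agonist at full effect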
# Target sequence (O43603 whole entry, looked up): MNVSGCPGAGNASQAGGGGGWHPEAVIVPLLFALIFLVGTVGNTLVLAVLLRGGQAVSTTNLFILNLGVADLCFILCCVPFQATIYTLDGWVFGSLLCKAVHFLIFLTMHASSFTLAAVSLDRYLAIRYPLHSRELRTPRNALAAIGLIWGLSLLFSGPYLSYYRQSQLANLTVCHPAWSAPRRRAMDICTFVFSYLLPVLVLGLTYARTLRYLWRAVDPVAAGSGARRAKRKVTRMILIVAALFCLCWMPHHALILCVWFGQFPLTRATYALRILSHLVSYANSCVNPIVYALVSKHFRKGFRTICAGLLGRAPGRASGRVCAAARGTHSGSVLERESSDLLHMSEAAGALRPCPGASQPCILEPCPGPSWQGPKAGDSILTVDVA
# GALR2 blocker: GALR2 (human) receptor antagonism. O43603. GALR2-expressing cells, antagonist mode. inhibition, % at 4 µM. 140,000 compounds, 0.39% hits. AID 828; in the data active = inhibition above about 27%;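 note: cells stimulated with galanin 1-16 at roughly its EC80; 0% = agonist challenge control and 100% = basal control without agonist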
# S1P2 antag: antagonists of human S1P2 receptor. inhibition, % at 5 µM. cell-based S1P2 antagonist assay, inhibition at 5 uM. 97,000 compounds, 0.21% hits; in the data active = inhibition above about 45%;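 note: CRE beta-lactamase reporter cells expressing human S1P2 stimulated with S1P; 0% = agonist at EC80 alone and 100% = agonist plus reference antagonist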
# MRP reversal: reverses drug resistance mediated by MRP; 85,000 compounds, 0.04% hits; H69AR cells + 2 uM doxorubicin, CellTiter-Glo, 72 h; differential viability (reversal), % at 10 µM;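 active = viability drop by adding the cancer drug above about 55%, with treated viability meeting a 40% cutoff, limit read from the data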;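 note: viability without doxorubicin minus viability with 2 µM doxorubicin for each compound; larger differential means the compound sensitizes cells more to doxorubicin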
# S1P2 agonist: activates the human S1P2 receptor | activation, % at 4.5 µM | S1P2-expressing cell line, agonist reporter read-out | 97,000 compounds, 0.46% hits; in the data active = activation above about 16%;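 note: 0% = vehicle low control and 100% = maximal reference agonist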
# MRP1 act: activators of MRP-1; H69AR cells + doxorubicin, viability rescue, CellTiter-Glo; viability increase, % at 10 µM; 140,000 compounds, 0.61% hits; AID 799;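 active = viability gain under doxorubicin at or above a set limit, the compound median plus 3 SD, cut at about 4.7% in these data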;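 note: MRP-1 overexpressing cells given doxorubicin 25 µM after compound pretreatment; 18-22 h compound pretreatment then 72 h with doxorubicin before readout; 0% = doxorubicin-only wells and 100% = vehicle-treated cells without doxorubicin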
# * marks the source's active call; other numbers are inactive results; . = not tested or not shown. In the library only some 1.8% were active in any assay of this set; here they are far more common.
SMILES,GALR2 agonist,GALR2 blocker,S1P2 antag,MRP reversal,S1P2 agonist,MRP1 act
Cc1ccc2[nH]c3c(N4CCN(Cc5ccccc5)CC4)ncnc3c2c1,0,14,59*,-12,-9,-5
COc1cccc(NC(=O)c2oc3ccccc3c2NC(=O)c2ccc3c(c2)OCO3)c1,-3,1,3,-7,-7,5.0*
C=CCn1c(COc2ccc(Cl)cc2)nnc1SCC(=O)N1CC(=O)Nc2ccccc21,-2,-10,7,16,-4,4.7*
Cc1cccc(Nc2nnc(SCC(=O)Nc3cccnc3Cl)s2)c1,-1,11,.,.,.,8.1*
CC(=O)OCC(=O)[C@@]12OC3(CCCC3)O[C@@H]1C[C@H]1[C@@H]3CCC4=CC(=O)C=C[C@]4(C)[C@@]3(F)[C@@H](O)C[C@@]12C,3,-20,.,3,.,-1
O=C(CCCOc1ccccc1)N1CCN(c2ccccc2)CC1,0,-24,-26,22,1,0
COCCNC(=O)CCCn1c(=O)c2ccccc2n(CC(=O)NCCC2=CCCCC2)c1=O,0,-17,26,21,-2,-1
O=C(/C=C/c1cn(CC(O)CN2CCCCC2)c2ccccc12)c1cccs1 (stereo not drawn),0,9,.,.,.,-5
CC(=O)OC1CC(C)(C)N(OC(=O)CCCN2C(=O)c3ccccc3C2=O)C(C)(C)C1,-1,13,.,-1,.,0
CCCn1c(N2CCN(C(=O)N3CCCCC3)CC2)nc2ccccc21,1,-4,-6,-5,1,-2
CCOC(=O)N1CCN(C(=O)c2cc(S(=O)(=O)N3CCCC3)cn2C)CC1,-3,11,-16,-5,-6,-2
COc1ccc(N2C(=O)CC(N3CCC(O)(c4cccc(C(F)(F)F)c4)CC3)C2=O)cc1 (stereo not drawn),-2,6,5,.,-7,6.5*
CCC1(C)Cc2c(sc3nnn(CC(=O)Nc4ccc(C)cc4)c(=O)c23)CO1 (stereo not drawn),1,11,-15,.,-8,9.7*
Cc1ccc(-c2csc3ncnc(Sc4nnc(CN5CCCCCC5=O)o4)c23)cc1,7,27*,52*,0,-10,-7
COc1ccccc1/C=N/NC(=O)CC(=O)NCc1cccnc1,0,8,.,.,.,-1
COc1ccc(OC)c(C(=O)CSc2nc3cccnc3n2C)c1,-3,8,-15,-1,32*,0
CCC(C)NS(=O)(=O)c1ccc(OCC(=O)NCc2cccnc2)cc1 (stereo not drawn),-3,5,-1,4,-6,-1
Nc1c(C(=O)NCCN2CCOCC2)c2nc3ccccc3nc2n1CCc1ccccc1,8.6*,-20,-4,-3,29*,-7
Nc1nc2nc(-c3ccc(OCc4ccccc4)cc3)cc(C(F)(F)F)n2n1,5,2,-70,-9,33*,-1
COc1ccc(/C(C)=N/NC(=O)c2ccc(N(C)C)cc2)cc1,-3,-3,2,.,-6,0
O=C(CSCc1ccc(Cl)cc1)N/N=C/c1c(Cl)cccc1Cl,1,-1,.,.,.,2
COc1cccc2c1C(=O)c1c(O)c3c(c(O)c1C2=O)C[C@@](O)(C(C)=O)C[C@@H]3O[C@H]1C[C@H](N)[C@H](O)[C@H](C)O1,-2,98*,.,.,.,.
COCCNC(=O)c1c(N)n(CCCn2ccnc2)c2nc3ccccc3nc12,0,12,-5,-7,18*,-5
CC(=O)Nc1ccc(Nc2ncnc3c2cnn3-c2cccc(C)c2)cc1,-1,3,-7,.,-7,0
O=[N+]([O-])c1cccc(/C=N/N2CCN(c3ccccn3)CC2)c1,0,-5,.,.,.,3
SMILES,GALR2 agonist,GALR2 blocker,S1P2 antag,MRP reversal,S1P2 agonist,MRP1 act
CC(=O)c1ccc(OCCCN2CCCCC2)cc1,-1,1,12,2,-1,-3
Cc1cccc2cc(CN(Cc3ccco3)S(=O)(=O)c3ccc4c(c3)OCCO4)c(=O)[nH]c12,-1,3,9,5,-5,11*
CC(NC(=O)c1ccncc1)C(c1cccs1)N1CCOCC1 (stereo not drawn),-2,9,6,7,-6,-2
Cc1cc(/C=C2/NC(=O)N(c3ccccc3)C2=O)c(C)n1-c1cccnc1,0,2,.,.,.,0
COc1ccc(/C=N/Nc2nc(-c3ccc(Cl)cc3)cc(C(F)(F)F)n2)cc1OC,0,-11,.,.,.,5.6*
Cc1ccc(OCC(O)Cn2c(NCCc3ccccc3)nc3c2c(=O)[nH]c(=O)n3C)cc1 (stereo not drawn),1,2,0,7,-5,-3
COc1cccc(Sc2ccccc2CN(C)C)c1,-4,8,-11,.,-8,-3
COc1ccc(S(=O)(=O)N(CC(=O)N/N=C/c2cccs2)c2ccc(C)cc2)cc1OC,-1,-6,24,.,-7,-3
O=c1c(-c2nc3ccccc3s2)cccn1Cc1ccc(Cl)cc1,68*,-4,-87,.,96*,0
COc1nc(N)c(S(=O)(=O)c2ccccc2C)cc1C#N,-3,2,5,.,-6,-1
CCOC(=O)c1c(-c2ccc(-c3ccccc3)cc2)csc1NC(=O)c1cccc(N2C(=O)CCC2=O)c1,-1,4,.,.,.,2
C#CCNc1nc(CC)nc2c1nnn2Cc1ccccc1F,0,-3,-30,-6,28*,0
Cc1nnc(NC(=O)c2c(F)cccc2F)s1,-2,7,22,-1,-4,9.3*
Nc1nsc2ccccc12,-2,50*,50*,.,-3,-7
CCOC(=O)c1c(C)n(C)c2ccc(OCC(O)Cn3nc(C)cc3C)cc12 (stereo not drawn),0,-7,-16,-21,58*,-1
CCOC(=O)c1c(NC(=O)CSc2n[nH]c(-c3ccco3)n2)sc(C)c1C,-2,-6,-12,-6,23*,-1
Nc1c(C(=O)NCCN2CCOCC2)c2nc3ccccc3nc2n1-c1ccccc1,2,1,-4,-19,0,-2
CC(C)NS(=O)(=O)c1ccc2c(c1)oc(=O)n2C,-1,18,.,6,.,-1
COCCCNC(=O)c1c(N)n(/N=C/c2cccnc2)c2nc3ccccc3nc12,2,6,.,.,.,2
COc1cccc2[nH]c3c(N4CCN(Cc5ccc6c(c5)OCO6)CC4)ncnc3c12,1,5,20,-7,-3,-2
CCOc1ccc(Cn2nnc(C(=O)NCCc3ccccc3)c2N)cc1,-2,5,8,0,-6,7.8*
CC1(C)O[C@@H]2C[C@H]3[C@@H]4CCC5=CC(=O)C=C[C@]5(C)[C@@]4(F)[C@@H](O)C[C@]3(C)[C@]2(C(=O)CO)O1,0,-7,.,-14,.,7.2*
c1ccc(N2CCN(c3nc(-c4cccs4)nc4ccccc34)CC2)cc1,1,-9,.,.,.,7.3*
Cc1nc2sc(C(c3ccccc3)N3CCOCC3)c(O)n2n1 (stereo not drawn),0,-6,9,4,-4,-2
Cc1ccc(/C=C2\SC(=S)N(CCC(=O)NNC(=O)c3cccnc3)C2=O)cc1,-1,4,.,.,.,8.7*
CCCCNC(=S)NNC(=O)C12CC3CC(CC(C3)C1)C2,-1,-3,-4,8,-1,-4
C/C(=N\NC(=O)CCc1c[nH]c2ccccc12)c1cccc([N+](=O)[O-])c1,-2,-4,.,.,.,7.9*
CCN=c1scc(C)n1/N=C/c1ccc(O)c(O)c1O,-2,1,12,.,-3,6.2*

# Bioassay records (PubChem)
